This excerpt belongs to a sample that is enriched for hits.
GCN5L2 inh – blocks human GCN5L2 histone acetyltransferase; Q92830; GCN5L2 HAT assay, ThioGlo1 CoA-SH fluorescence; Potency, µM (highest dose often 58.9 µM), without a hit: top-dose activity change, negative = inhibition, hits mostly inhibitors; actives 0.21% (n = 390,000); AID 504327
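Compounds, pin-transferred from DMSO stocks, meet 20nM GCN5L2 for 15 min before the reaction begins with H3(1-25) peptide (75uM) and acetyl-CoA (70uM). Thiol-reactive ThioGlo1 reports CoA release over 20 min at room temperature.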
JMJD2E inh – inhibitors of human JMJD2E histone demethylase; Potency, µM (top dose mostly 57.1 µM), without a hit: at the top dose activity change, negative = inhibition, hits mostly inhibitors; JMJD2E catalytic domain, FDH-coupled NADH fluorescence (FDH is formaldehyde dehydrogenase); actives 1.6% (n = 230,000); B2RXH2; active = well fitted inhibition curve with a large enough effect, not every such curve was filed as active; inconclusive = small, poorly fitted or top-dose-only effect, or another doubt; inactive = no such curve, though single readings can be large or run the other way;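 also: 0% = wells with enzyme and -100% = buffer wells without enzyme; nearly all actives have a fitted effect of over 50% in size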
Target sequence (B2RXH2 1-337 limits assumed): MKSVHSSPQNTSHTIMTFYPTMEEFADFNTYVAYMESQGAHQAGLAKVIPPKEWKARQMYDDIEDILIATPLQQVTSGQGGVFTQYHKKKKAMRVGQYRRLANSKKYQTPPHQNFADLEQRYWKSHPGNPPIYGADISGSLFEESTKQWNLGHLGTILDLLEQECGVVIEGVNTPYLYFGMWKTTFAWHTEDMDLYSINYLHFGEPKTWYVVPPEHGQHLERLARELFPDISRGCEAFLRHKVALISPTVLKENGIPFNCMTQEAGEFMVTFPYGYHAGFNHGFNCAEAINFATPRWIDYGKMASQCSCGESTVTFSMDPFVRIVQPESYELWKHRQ
RECQ1 inh-1 – blocks DNA unwinding by human RECQ1 | P46063 | RECQ1 DNA unwinding, red fluorescence kinetic read | Potency, µM (doses to about 57.3 µM), inactives show at the top dose activity, negative = inhibition, most hits filed as inhibitors | actives 0.54% (n = 240,000);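 also: plate controls were vehicle for no effect and no enzyme for full effect; nearly all actives have a fitted effect of over 30% in size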
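50 nM RECQ1T1 preincubated 15 min with compound in Tris pH 8.0 buffer with MgCl2, DTT, Tween-20 and 2.5 ug/ml poly(dI-dC); started with 200 nM TAMRA/BHQ-2 forked duplex and 2 mM ATP. Unwinding read as fluorescence (525/598 nm), two reads 2 h apart.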
APE1 inh – blocks human APE1 abasic DNA cleavage; P27695; recombinant APE1, TAMRA/BHQ-2 abasic DNA cleavage fluorescence; Potency, µM (highest dose often 65.8 µM), for the others: top-dose activity change, negative = inhibition, most hits filed as inhibitors; actives 0.35% (n = 350,000); AID 2517;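 also: plate controls were vehicle for no effect and reference inhibitor for full effect; nearly all actives have a fitted effect of over 55% in size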
Target sequence (P27695 whole entry, looked up): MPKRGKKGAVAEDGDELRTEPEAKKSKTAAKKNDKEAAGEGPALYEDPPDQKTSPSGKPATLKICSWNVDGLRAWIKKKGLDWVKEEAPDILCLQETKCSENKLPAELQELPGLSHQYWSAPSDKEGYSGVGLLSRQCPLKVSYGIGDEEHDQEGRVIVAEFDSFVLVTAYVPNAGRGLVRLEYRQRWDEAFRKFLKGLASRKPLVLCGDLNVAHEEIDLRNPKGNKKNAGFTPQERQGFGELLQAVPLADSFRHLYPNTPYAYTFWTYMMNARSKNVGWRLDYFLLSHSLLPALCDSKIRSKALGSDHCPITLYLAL
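0.75 nM APE1 + cpd, 15 min RT; start w/ 50 nM TAMRA/BHQ-2 THF-abasic dsDNA; kinetic fluor 525/598 nm ×3 reads @60 s; Δ(read3−read1); normalized to DMSO and NSC13755 control wells.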
L3MBTL1 block – blocks human L3MBTL1. Q9Y468. Potency, µM (series often up to 57.1 µM), without a hit: at the highest dose activity, negative = inhibition, usual class: inhibitors. AID 485360. actives 0.66% (n = 230,000). AlphaScreen L3MBTL1–H3K9me1 peptide binding; also: nearly all actives have a fitted effect of over 60% in size
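AlphaScreen assay: L3MBTL1 (50 nM final) was preincubated 30 min at room temperature with biotinylated H3(1-15)K9me1 peptide (75 nM final), then 30 min with library compounds; streptavidin donor and nickel chelate acceptor beads (10 ug/mL final) added, 30 min dark.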
BLM helicase inh – blocks DNA unwinding by human BLM helicase. recombinant BLM DNA unwinding, fluorescence dequenching. actives 0.2% (n = 350,000). Potency, µM (top dose mostly 56.1 µM), inactives show top-dose activity change, negative = inhibition, hits mostly inhibitors. P54132;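 also: plate controls were vehicle for no effect and no enzyme for full effect; nearly all actives have a fitted effect of over 35% in size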
RECQ1 conf – confirmation of human RECQ1 helicase inhibitors | RECQ1 helicase DNA unwinding, fluorescence | shares compounds with RECQ1 inh-1 | Potency, µM (top dose mostly 229 µM), inactives show at the top dose activity change, negative = inhibition, hits mostly inhibitors | AID 2708 | actives 28% (n = 610); also: nearly all actives have a fitted effect of over 45% in size
ADP FP counter – ADP displacement flagged in RECQ1 inhibitor counter-screen; shares compounds with RECQ1 inh-1; ADP fluorescence polarization displacement counterscreen; Potency, µM (titrated, usually from 228 µM), without a hit: at the top dose activity change, negative = inhibition, most hits filed as inhibitors; actives 27% (n = 530); AID 2711; also: nearly all actives have a fitted effect of over 45% in size
RECQ1 inh-2 – RECQ1 helicase inhibition confirmed, round 2 | shares compounds with RECQ1 inh-1 | recombinant RECQ1 DNA unwinding, red fluorescence | Potency, µM (titrated, usually from 119 µM), for the others: top-dose activity, negative = inhibition, most hits filed as inhibitors | actives 15% (n = 1,100); also: nearly all actives have a fitted effect of over 50% in size
Active calls of the source: *; [ ] = dose if it differs, or a comment. Unless noted, calls follow the shape of the dose curve; as a rule, active = well fitted curve in the direction sought with a large enough effect; inconclusive = small, poorly fitted or top-dose-only effect, or another doubt; inactive = no such curve, though single readings can be large; an effect the other way counts as inactive or inconclusive. Unless noted, % is scaled to controls: 0 for no effect and ±100 for the full control effect; potency is read from the fitted curve at half-maximal effect.

For O=[N+]([O-])c1ccc(/C=N/N/C(=N/c2ccccn2)c2ccccn2)cc1 the results were GCN5L2 inh 17.5%, JMJD2E inh -7.2%, RECQ1 inh-1 1.3%, APE1 inh 7.5%, L3MBTL1 block -3.9% and BLM helicase inh -1.9%.
Nc1cc(=O)[nH]c(SCC(=O)Nc2ccc3c(c2)CCC3)n1 was read as GCN5L2 inh -4.3%, JMJD2E inh -11.7%, RECQ1 inh-1 inconclusive, APE1 inh inconclusive, L3MBTL1 block -17.5%, BLM helicase inh -6.5% and RECQ1 inh-2 -12.0%.
O=C(NCc1ccco1)C1CCCCN1S(=O)(=O)c1ccc(F)cc1 (centres undefined) was read as GCN5L2 inh -1.8%, JMJD2E inh -3.4%, RECQ1 inh-1 inconclusive, APE1 inh 12.9%, L3MBTL1 block 4.4%, BLM helicase inh -0.3% and RECQ1 inh-2 -9.7%.
For Cc1cc(C(F)(F)F)n2[nH]c(=O)c(N=Nc3ccccc3)c2n1 the results were GCN5L2 inh -21.2%, JMJD2E inh inconclusive, RECQ1 inh-1 10µM*, APE1 inh 0.1%, BLM helicase inh 3.0%, RECQ1 conf 2.6%[114 µM] and ADP FP counter 12.8%[91.9 µM].
`O=C(Nc1cc(C(=O)Nc2ccccc2C(=O)O)cc(C(=O)Nc2ccccc2C(=O)O)c1)c1ccccc1` gave GCN5L2 inh inconclusive, APE1 inh -0.1% and BLM helicase inh -8.2%.
For Cn1cnnc1Sc1ccc(/C=C(\CC(=O)O)c2nc3ccccc3s2)cc1[N+](=O)[O-] the results were GCN5L2 inh -21.3%, JMJD2E inh -1.7%, RECQ1 inh-1 -4.6%, APE1 inh -1.6%, L3MBTL1 block 1.4%, BLM helicase inh -6.6%, RECQ1 conf -9.8% and ADP FP counter -11.0%.
Cc1ccc(S(=O)(=O)Nc2cc3c(cc2NCc2ccccc2)n(C)c(=O)n3C)c(C)c1 was read as GCN5L2 inh -12.5% and BLM helicase inh -6.4%.
`O=C(O)CC(SCC(=O)NC1CCCc2ccccc21)C(=O)O` (centres undefined) gave GCN5L2 inh -0.3%, JMJD2E inh -11.0%, RECQ1 inh-1 7.2%, APE1 inh -2.2%, L3MBTL1 block -3.1%, BLM helicase inh 1.3%, RECQ1 conf 1.3% and ADP FP counter 5.7%.
For COc1ccc(CN2C(=O)c3ccccc3C2C(=O)NC2CCCC(C)C2C)c(OC)c1 (centres undefined) the results were GCN5L2 inh -10.9%, JMJD2E inh -0.9%, RECQ1 inh-1 3.16µM*, APE1 inh 0.8%, BLM helicase inh -9.3%, RECQ1 conf -5.9%[114 µM], ADP FP counter 18.9%[91.9 µM] and RECQ1 inh-2 -10.2%.
For CCCCN(CC)C(=O)c1cc2c(=O)n3ccccc3nc2n1C the results were GCN5L2 inh -3.1% and BLM helicase inh 0.5%.
CCOC(=O)c1ccc(CC(=O)c2ccc(O)c(O)c2O)o1 was read as GCN5L2 inh -11.7%, JMJD2E inh 3.16µM*, RECQ1 inh-1 1.41µM*, APE1 inh inconclusive, L3MBTL1 block inconclusive, BLM helicase inh -5.8%, RECQ1 conf 5.0%[114 µM] and ADP FP counter 1.8%[91.9 µM].
O=C(O)c1cc(N/N=C/c2ccc(N3CCOCC3)s2)ccc1Cl was read as GCN5L2 inh -23.1%, JMJD2E inh inconclusive, RECQ1 inh-1 14.1µM*, APE1 inh 15.8µM*, L3MBTL1 block 20µM*, BLM helicase inh -10.4% and RECQ1 conf 10.2%[114 µM].
Screening COc1ccc(OC)c(-c2csc(NC(=O)Cn3[nH]c(=O)c4ccccc4c3=O)n2)c1 returned GCN5L2 inh -4.8%, JMJD2E inh inconclusive, RECQ1 inh-1 28.2µM*, APE1 inh -4.4%, L3MBTL1 block -8.1%, BLM helicase inh -11.3% and RECQ1 inh-2 inconclusive.
Screening COc1ccc(/C=N/NC(=O)c2nn(-c3ccccc3)c(=O)c3c(N)scc23)cc1 returned GCN5L2 inh inconclusive, JMJD2E inh inconclusive, RECQ1 inh-1 25.1µM*, APE1 inh inconclusive, L3MBTL1 block inconclusive, BLM helicase inh -10.0%, RECQ1 conf 21.9%[114 µM] and ADP FP counter inconclusive.
For CC1=CC(C)[C@H](/C=N/n2c(=O)[nH]c3c([nH]c4ccc(C)cc43)c2=O)C(C)C1 (some centres undefined) the results were GCN5L2 inh -8.5%, JMJD2E inh inconclusive, RECQ1 inh-1 -1.1%, APE1 inh 1.4% and BLM helicase inh 1.4%.
`CNC(=O)[C@]1(C(F)(F)F)C[C@H](CCC2CCCCC2)CCCO1` gave RECQ1 inh-1 inactive, APE1 inh -4.3% and BLM helicase inh -6.8%.
Cc1ccc(NC(=O)c2cc(S(=O)(=O)NCCc3ccccc3)ccc2F)cc1Cl was read as GCN5L2 inh -1.8%, JMJD2E inh 0.4%, RECQ1 inh-1 inconclusive, APE1 inh -5.1%, L3MBTL1 block 6.6%, BLM helicase inh -9.9% and RECQ1 inh-2 -19.3%.
For Cc1nnc(NC(=O)C2CC(=O)N(c3ccc4c(c3)OCCO4)C2)s1 (centres undefined) the results were GCN5L2 inh -6.6%, APE1 inh -20.8% and L3MBTL1 block 6.8%.
Screening COCCn1c(=O)c(C)nc2cnc(N3CCNCC3)nc21 returned GCN5L2 inh inconclusive, RECQ1 inh-1 -5.7%, APE1 inh 4.1% and BLM helicase inh -5.2%.
Screening COc1cc(OC)c(OC)cc1/C=N/NC(=O)C[n+]1ccccc1 returned GCN5L2 inh -4.6%, JMJD2E inh -0.1%, RECQ1 inh-1 -0.6%, APE1 inh 3.1%, L3MBTL1 block 7.3% and BLM helicase inh -12.1%.
Screening CCOc1ccc2nc(SCC(=O)N3c4ccccc4Sc4ccccc43)sc2c1 returned GCN5L2 inh 4.9%, JMJD2E inh -1.9%, RECQ1 inh-1 -0.7%, APE1 inh 15.7%, L3MBTL1 block -3.5%, BLM helicase inh 0.3%, RECQ1 conf -7.3% and ADP FP counter 15.2%.
